An excerpt weighted towards active compounds, which were near 1.1% of everything screened.
gsp agonist = gsp mutant agonism; 340,000 tested, 0.13% active; gsp mutant cells, cAMP HTRF, 30 min; Potency, µM (top dose mostly 76.9 µM), most hits filed as activators; active means well fitted activation curve with a large enough effect; inconclusive means small, poorly fitted or top-dose-only effect, or another doubt; inactive means no such curve, though single readings can be large or run the other way; cell line not stated here;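 further: phosphodiesterase inhibitor Ro 20-1724 added with compounds to block cAMP breakdown; nearly all actives have a fitted effect of over 60% in size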
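Cells in DMEM/10% FBS with G418 were pretreated with compounds in DMSO plus […] (300 uM stock) for 30 min at 37C. cAMP was measured by HTRF (cAMP-d2 plus anti-cAMP antibody-K) after 30 min at room temperature.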
p53 reactivator = mutant p53 re-activation in reporter cells | 320,000 tested, 0.063% active | Potency, µM (highest dose often 92.2 µM), most hits filed as activators | H1299 p53-A138V BP100-luciferase reporter, luminescence, 24 h; further: nearly all actives have a fitted effect of over 45% in size
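p53-null H1299 cells stably carrying temperature-sensitive p53-A138V and a BP100-luciferase reporter were pinned with compounds (4-point, 1:5 series) and held 24 hrs at 37 deg C. Luminescence was read 10 min after detection reagent.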
RXFP1 antagonist = RXFP1 (human) relaxin receptor antagonism; Q9HBX9; HEK293-RXFP1, relaxin-stimulated cAMP HTRF, 30 min; active compounds read low; activity change, negative = inhibition, % at 57.5 µM; 350,000 tested, 0.59% active;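 active means activity change of -60% or lower, but not beyond a set lower limit; inconclusive means change between -60% and -40%, or beyond the set limit; inactive means change above -40%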
RXFP1 ag = RXFP1 (human) receptor agonism | Potency, µM (titrated, usually from 57.5 µM), usual class: activators | 370,000 tested, 0.3% active | HEK293T-RXFP1 cAMP TR-FRET, 30 min; response scale: percent of porcine relaxin response, buffer zero | Q9HBX9; further: nearly all actives have a fitted effect of over 60% in size
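Agonist response is measured as cAMP accumulation in an RXFP1-transfected HEK293T line under PDE4 inhibition. Values are scaled between buffer-only and 29 nM porcine relaxin, and EC50s come from standard Hill equation fits.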
gsp antag = antagonists of gsp mutant (McCune-Albright syndrome). AID 624288. Potency, µM (series often up to 76.9 µM), actives largely listed as inhibitors. gsp-mutant cells, cAMP HTRF, 30 min. 340,000 tested, 0.4% active; calls by dose curve; cell line not stated here;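 further: intracellular cAMP measured with PDE inhibitor Ro 20-1724 present during compound exposure; nearly all actives have a fitted effect of over 65% in size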
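G418-selected cells were plated in DMEM/10% FBS for 16-24 h at 37C, then treated with compounds plus the PDE inhibitor […] (300 uM solution added) for 30 min at 37C. Intracellular cAMP was measured by HTRF after 30 min lysis at room temperature.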
Tb PFK inh = T. brucei PFK enzyme inhibition. O15648. T. brucei PFK, ADP-Glo luminescence. Potency, µM (titrated, usually from 57.5 µM), hits mostly inhibitors. 330,000 tested, 0.17% active; further: nearly all actives have a fitted effect of over 60% in size
Target sequence (O15648 whole entry, looked up): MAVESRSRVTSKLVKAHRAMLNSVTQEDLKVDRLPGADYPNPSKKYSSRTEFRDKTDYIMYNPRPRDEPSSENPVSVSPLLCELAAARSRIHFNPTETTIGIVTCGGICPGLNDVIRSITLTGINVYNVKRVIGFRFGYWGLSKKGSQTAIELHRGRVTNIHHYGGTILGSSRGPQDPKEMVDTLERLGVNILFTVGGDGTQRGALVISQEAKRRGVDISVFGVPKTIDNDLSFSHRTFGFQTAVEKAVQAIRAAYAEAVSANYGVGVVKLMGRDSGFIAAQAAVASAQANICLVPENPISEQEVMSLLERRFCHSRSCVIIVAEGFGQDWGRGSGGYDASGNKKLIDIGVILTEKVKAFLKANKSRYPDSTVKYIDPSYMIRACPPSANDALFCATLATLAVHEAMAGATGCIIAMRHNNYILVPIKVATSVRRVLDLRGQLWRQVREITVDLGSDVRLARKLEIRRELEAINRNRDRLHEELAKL
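Luminescent ADP detection (ADP-Glo, two-step: ATP depletion then ADP-to-ATP conversion for luciferase) reported PFK activity after 45 min room-temperature reaction of 1.25 nM enzyme with 0.5 mM F6P and 0.1 mM ATP at pH 8.0.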
Numbers stand for hits; i = inactive; ? = inconclusive; nt = not tested or not shown; [ ] = dose if it differs, or a comment. Unless noted, the call rests on the fitted dose curve; in most records, active means well fitted curve in the direction sought with a large enough effect; inconclusive means small, poorly fitted or top-dose-only effect, or another doubt; inactive means no such curve, though single readings can be large; an effect the other way counts as inactive or inconclusive.

SMILES	gsp agonist	p53 reactivator	RXFP1 antagonist	RXFP1 ag	gsp antag	Tb PFK inh
CC(=O)Nc1c(Cl)cc(Cl)c2c1Cc1cc(Cl)ccc1-2	i	nt	-101	nt	i	nt
COc1ccc(OC)c(CN2CCCCCC2)c1	i	nt	-119.5	i	i	i
COC(=O)c1ccc(NC(=O)CN(c2ccc(OC)cc2)S(C)(=O)=O)cc1	i	?	i	i	i	i
Cc1ccc(NC(=S)NC(=O)/C=C/c2ccco2)c(O)c1	i	i	-63	i	i	i
CCN1CCC(C(N)=O)CC1	i	i	i	i	i	i
N#Cc1c(-c2ccc(Cl)cc2)cc(-c2cccs2)nc1SCC(=O)O	?	i	i	i	10µM	i
COc1ccc(Br)cc1CC1C(=O)Nc2ccccc21 (stereo unspecified)	nt	nt	-69.2	i	nt	nt
Cc1cc(N2CCN(C(c3ccccc3)c3ccccc3)CC2)n2ncnc2n1	i	nt	?	i	i	nt
Cc1ccc(CN(Cc2ccco2)C(=O)COc2cccc(C)c2C)o1	nt	nt	-96.1	i	nt	nt
O=C(N[C@H](C(=O)O)c1ccccc1)C1CCC(Cn2cnc3ccccc3c2=O)CC1 (stereo partly specified)	i[15.4 µM]	i	i	i	i	i
CCc1ccc(NC(=O)CCC(=O)c2ccc(C)cc2)cc1	i	i	i	i	i	i
Cc1ccc2nc(SCC(=O)Nc3ccc(Cl)cc3)nc(=O)n2c1	i[15.4 µM]	i	i	i	i	i
CCOC(=O)c1sc2nc(NC(=O)C(C)(C)C)sc2c1C	i	?	nt	i	31.6µM	i
CCN(CC)S(=O)(=O)c1cccc(NC(=O)c2cc3ccccc3o2)c1	i	?	i	i	?	i
CC(/C=C/c1ccccc1)=N/NC(=O)c1cccc(Br)c1	i[15.4 µM]	i	i	i	i	i
CCOC(=O)C/C(C)=N\Nc1nc(-c2ccccc2)cs1	i[15.4 µM]	i	i	i	8.91µM	i
Cc1cccc(C(=O)Nc2sc(C(=O)N3CCCC3)c(C)c2C#N)c1	i	i	i	i	32µM	i
CC(C)Oc1ccc(CCC(=O)N/N=C/c2ccc3c(c2)OCO3)cc1	i	i	i	i	i	i
CN(c1ccc(OC(=O)CC2OC(=O)c3ccccc32)cc1)S(=O)(=O)c1ccccc1 (stereo unspecified)	i	i	i	i	i	i
Cn1c(=O)cc(SCC(=O)NCCCN2CCOCC2)c2ccccc21	22.4µM	i	i	i	i	i
CN(C)S(=O)(=O)c1ccc(N2CCCC2)c(C(=O)OCC(=O)NC2CCCCC2)c1	i	i	i	i	i	i
COCCn1c(=O)[nH]c2cc(C(=O)N3CCN(c4cccc(Cl)c4)CC3)ccc2c1=O	i[15.4 µM]	i	i	i	i	i
Cc1ccc(-c2n[nH]c(=O)c3ccccc23)cc1S(=O)(=O)NC(C)(C)C	i	i	i	i	i	i
Cc1ccc(C)c(N2CCN(C(=O)CCS(=O)(=O)c3ccc4c(c3)NC(=O)CO4)CC2)c1	i	i	i	i	50µM	i
Oc1ccc(/C=N/Nc2ccc(C(F)(F)F)cn2)c(O)c1	nt	11.2µM	nt	i	nt	i
SMILES	gsp agonist	p53 reactivator	RXFP1 antagonist	RXFP1 ag	gsp antag	Tb PFK inh
COc1ccc(CC(=O)NNS(=O)(=O)c2ccccc2[N+](=O)[O-])cc1OC	i[15.4 µM]	i	i	i	i	i
CC1C/C(=C/c2ccco2)C(=O)/C(=C/c2ccco2)C1 (stereo unspecified)	nt	i	nt	i	nt	?
CC(C)(C)C(=O)NC(=S)NNC(=O)C(c1ccccc1)c1ccccc1	i	i	-94	i	i	i
COC(=O)COc1cccc(NS(=O)(=O)c2cccc([N+](=O)[O-])c2)c1	i[15.4 µM]	i	i	i	i	i
Cn1c2c(c(=O)n3ncnc13)CCCC2	i[15.4 µM]	i	i	22.4µM	i	i
CC(c1ccccc1)N1C(=O)c2ccc(C(=O)Nc3ccccc3C(=O)O)cc2C1=O (stereo unspecified)	i	?	-74	i	16µM	i
Cc1ccc(NC(=O)CCc2nnc3ccc(N4CCN(C)CC4)nn23)cc1F	?	i	i	25.1µM	i	i
CC(=O)NCCNc1nc2c(-c3ccccc3)nnn2c2ccccc12	22µM	i	i	i	i	i
CC(C)(C)OC(=O)CNC(=O)c1[nH]cnc1C(=O)NCCCCCNC(=O)OC(C)(C)C	i	nt	nt	i	35.5µM	i
O=C(CP(=O)(c1ccccc1)c1ccccc1)N/N=C/c1cc(Br)cc(Br)c1O	i[15.4 µM]	?	-70.9	i	i	i
COc1ccc(N=Cc2cc(Cc3ccccc3Cl)cc([N+](=O)[O-])c2O)cc1OC	i	i	i	i	i	i
O=C(/C=C/c1ccco1)Nc1sc2c(c1C(=O)O)CCC2	i	?	i	i	40µM	i
Cc1ccc(-c2csc(Nc3ccc(C(=O)O)cc3)[n+]2Cc2ccccc2)cc1	i	i	i	i	i	i
COc1ccc(CCn2c(-c3ccncc3)n[nH]c2=S)cc1OC	i[15.4 µM]	i	i	i	nt	i
NNC(=S)Nc1cccc(-c2n[nH]c(=S)o2)c1	10µM	i	i	?	i	i
COCCNC(=O)COCc1cc(-c2ccc3c(c2)OCO3)on1	i	i	i	i	i	i
CCCCCCC[C@H](N)[C@H](O)C(=O)N(C)[C@@H](CCS(C)=O)C(=O)N[C@@H](Cc1ccc(O)cc1)C(=O)N[C@@H](Cc1ccc(O)cc1)C(=O)O (stereo partly specified)	i	i	nt	i	i	i
Cc1ccc(S(=O)(=O)Nc2c(Cl)c(Cl)c(O)c3ccccc23)cc1	nt	i	nt	i	nt	15.1µM
COc1ccc(-n2c(SCC(=O)Nc3cccc4ccccc34)nc(O)cc2=O)cc1	i[15.4 µM]	i	-65.6	i	i	i
COc1ccc(/C=C/C(=O)NCc2ccc3c(c2)OCO3)cc1OC	i	nt	i	nt	i	nt
COc1ccc2cc(C#N)c(N3CCN(C(=O)c4ccccc4C)CC3)nc2c1	i	i	i	i	40µM	i
O=C(C[n+]1ccccc1)N/N=C/c1cc(Br)cc(Br)c1O	i[15.4 µM]	i	?	i	i	i
CCOc1ccc(-c2nnc(N3CCCCC3)c3ccccc23)cc1	i	i	i	i	50.1µM	i
O=C(O)CC/C(=C/c1cccc(NC(=O)c2ccccc2Cl)c1)c1nc2ccccc2s1	i	nt	i	nt	?	nt
NCC(O)CN1CCN(Cc2ccccc2)CC1 (stereo unspecified)	i	i	i	i	i	i
O=C(O)c1cc(-c2ccncc2)nc2ccc(F)cc12	nt	i	nt	i	nt	i
CC1CN(S(=O)(=O)c2cccc(C(=O)Nc3cc(Cl)ccc3N3CCOCC3)c2)CC(C)O1 (stereo unspecified)	i	i	i	i	i	i
